An excerpt weighted towards active compounds, which were near 2.4% of everything screened.
ABHD5-PLIN5 inh: blocks binding of human ABHD5 to perilipin-5. Q00G26+Q8WTS1. Split G. princeps luciferase complementation, luminescence, 4 h. inhibition, % at 4 µM. 360,000 compounds, 0.78% hits. AID 602281;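 active = inhibition above the mean inhibition across every tested compound plus 3 SD, cut at about 22% in these data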;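 also: 0% = DMSO only wells and the 100% control is not disclosed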
CRFBP-R2 block: CRF-BP/CRF-R2 complex antagonism. AID 588475. inhibition, % at 11.8 µM. 350,000 compounds, 0.59% hits. HEK293 CRF-R2/CRF-BP, CRF-induced calcium fluorescence;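 active = inhibition of the ligand-induced calcium signal above about 50% at the single tested concentration, limit read from the data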
m5-HT2A agonist: agonists of mouse serotonin 5-HT2A receptor (HTR2A); CHO-K1 mHTR2A beta-arrestin complementation, luminescence; percent of 30 µM serotonin response; activation, % at 7.6 µM; 360,000 compounds, 0.66% hits; AID 624169;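 active = activation above a run cutoff, the mean activation of all tested compounds plus 3 SD, cut at about 14% in these data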;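 also: 0% = plate median of compound wells and 100% = 30 µM serotonin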
TLR4 MyD88 comp: inhibitors of human TLR4-MyD88 binding. 200,000 compounds, 0.18% hits. inhibition, % at 8.4 µM. HeLa CL3-4 TLR4/MyD88 BLA complementation, FRET ratio. AID 861. O00206+Q99836; in the data active = inhibition above about 25%;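 also: 0% = vehicle and 100% = reference inhibitor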
TLR9-MyD88 inh: inhibitors of human TLR9-MyD88 binding. Q9NR96+Q99836. CHO BLA complementation TLR9-MyD88, CCF4 FRET ratio. inhibition, % at 4.98 µM. 340,000 compounds, 0.21% hits. AID 504734;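 active = inhibition above the mean over all tested compounds plus 3 SD, cut at about 21% in these data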;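 also: 0% = DMSO only wells and 100% = clavulanate BLA inhibitor control wells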
NOD2-RIPK2 inh: blocks binding of human NOD2 to RIPK2. 360,000 compounds, 0.38% hits. CHO BLA complementation NOD2-RIPK2, CCF4 ratio. O43353. inhibition, % at 4.98 µM; in the data active = inhibition above about 21%;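 also: 0% = vehicle only and 100% = reference blocker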
OPRM1 ag: OPRM1 agonism in mouse HTR2A counterscreen; AID 624380; shares compounds with m5-HT2A agonist; 2,300 compounds, 5.3% hits; activation, % at 9.3 µM; U2OS OPRM1 beta-arrestin PathHunter, luminescence; DMSO 0%, DAMGO 9.3 µM 100%;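 active = mean activation above the mean of DMSO-only wells plus 3 SD, cut at about 0.5% in these data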
Target sequence (P35372 whole entry, looked up): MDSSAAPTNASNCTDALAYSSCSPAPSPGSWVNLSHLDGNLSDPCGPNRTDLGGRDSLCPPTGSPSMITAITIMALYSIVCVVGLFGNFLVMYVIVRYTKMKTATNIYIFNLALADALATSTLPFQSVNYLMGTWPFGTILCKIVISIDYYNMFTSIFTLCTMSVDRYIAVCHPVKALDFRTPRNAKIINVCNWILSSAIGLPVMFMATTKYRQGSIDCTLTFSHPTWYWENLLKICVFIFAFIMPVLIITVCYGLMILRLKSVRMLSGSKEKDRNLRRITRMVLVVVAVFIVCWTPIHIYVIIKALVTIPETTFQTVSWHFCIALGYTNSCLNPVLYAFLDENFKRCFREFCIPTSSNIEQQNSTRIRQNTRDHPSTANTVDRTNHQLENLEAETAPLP
HTR2A ag conf: confirmation of mouse HTR2A serotonin receptor agonists | 2,300 compounds, 19% hits | CHO-K1 PathHunter beta-arrestin recruitment, luminescence; DMSO 0%, 30 µM serotonin 100% | shares compounds with m5-HT2A agonist | activation, % at 7.6 µM;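 active = mean activation across triplicates above the hit threshold derived in the original primary screen, cut at about 15% in these data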
Starred values were filed as active, the others as inactive; x = no result given.

SMILES	ABHD5-PLIN5 inh	CRFBP-R2 block	m5-HT2A agonist	TLR4 MyD88 comp	TLR9-MyD88 inh	NOD2-RIPK2 inh	OPRM1 ag	HTR2A ag conf
COCCCNC(=O)C[C@H]1C[C@H](C(=O)N2CCOCC2)[C@@]2(CCC3CCCC3)c3[nH]c4cc(-c5ccco5)ccc4c3CCN2C1=O	18	3	15*	x	-4	2	-1	-3
COc1cc(Br)cc(CN2CCN(c3ncccn3)CC2)c1O	0	-9	33*	x	4	-10	0	106*
Cc1ccc([C@@H]2[C@@H]3C(=O)N(C)C(=O)[C@@H]3[C@]3(C)C(=O)N(Cc4ccccn4)CC(=O)N23)o1	5	13	17*	x	-10	5	-1	-2
COc1ccc(CC2(CO)CCN(C/C=C/c3ccccc3OC)CC2)cc1	18	1	7	6	-5	-5	x	x
COC(=O)C1=C(Cn2cnc3ccccc32)NC(=O)NC1c1cc(C)ccc1C (stereo not given)	0	-6	73*	-6	2	4	x	46*
COc1cc(/C=C2\SC(=O)N(CCNC(=O)c3c(C)noc3C)C2=O)cc(OC)c1OC	-4	6	21*	x	0	-6	0	-2
CCc1cccc(NC(=O)Cn2ncn3c(cc4ccccc43)c2=O)c1	-2	18	1	-13	14	5	x	x
O=Cc1ccc(OC(=O)c2cccnc2)cc1	-4	-2	15*	7	-9	-10	-1	-6
OCCCc1nc2ccccc2n1CCc1ccccc1	5	-6	-7	11	1	-1	x	x
O=C(C[C@H]1C=C[C@@H](NC(=O)c2ccncc2)[C@@H](CO)O1)NCC1CC1	1	x	8	x	x	0	x	x
O=C(NCC1CCCCC1)c1cc(S(=O)(=O)N2CCOCC2)ccc1F	5	-8	15*	x	-8	-3	-1	-2
O=C(c1cnc2n(c1=O)CCS2)N1CCN(c2ccc(Cl)c(Cl)c2)CC1	0	3	20*	-1	-7	0	-1	4
OC(c1ccco1)c1nc(-c2cccs2)cs1 (stereo not given)	17	x	0	x	x	-1	x	x
C[C@H](CO)N1C[C@H](C)[C@@H](CN(C)Cc2ccc(C(=O)O)cc2)Oc2ncc(Br)cc2C1=O	-2	-4	3	x	4	-5	x	x
O=C(NCc1ccco1)c1cnn2c(C(F)(F)F)cc(-c3ccccc3)nc12	3	-16	0	3	0	-3	x	x
COc1cccc(CN2CCN(c3ncccn3)CC2)c1	0	6	36*	0	-4	-6	0	113*
CC(C)C(C(=O)NCc1ccccc1)N1CCN(c2ccccc2F)CC1 (stereo not given)	2	x	-6	x	x	1	x	x
CCCCC[C@H](C)N1C[C@H](COCc2ccccc2)Oc2cc(N3CCC[C@H]3COC)ccc2S1(=O)=O	-11	x	-2	x	x	-15	x	x
COc1cc(Cc2cc(OC)c(O)c(OC)c2)cc(OC)c1O	0	-1	-4	x	-5	12	x	x
CC(COc1ccccc1)N1CCC(CO)(Cc2ccccc2)CC1 (stereo not given)	3	3	29*	-3	-13	13	0	73*
COc1ccc2c(c1)C(O)C(CO)C(C(=O)O)C2 (stereo not given)	-2	-5	16*	x	-1	3	-1	-3
COc1ccc2cc(/C=C/C(=O)c3ccco3)c(Cl)nc2c1	x	x	x	10	x	x	x	x
Cc1c(-c2ccccc2)[nH]n2c(=O)c3c(nc12)CCCC3	0	-2	44*	-4	3	5	-1	15*
COc1ccc2[nH]c(C)c(CCNC(=S)Nc3ccccc3C)c2c1	5	-6	16*	-4	-7	-7	0	-4
CCOc1ccc(N=Nc2c(=O)[nH]n3c(=O)cc(C)[nH]c23)cc1	11	0	-5	4	-17	0	x	x
SMILES	ABHD5-PLIN5 inh	CRFBP-R2 block	m5-HT2A agonist	TLR4 MyD88 comp	TLR9-MyD88 inh	NOD2-RIPK2 inh	OPRM1 ag	HTR2A ag conf
CCN(CC)C(=O)c1c(-c2ccccc2)oc2ccc(OC)cc12	-6	-16	15*	-5	10	-9	0	-4
CC(=O)N1C[C@@H](CO)[C@@H](N(C)C(=O)C2CCCCC2)C[C@H]1c1ccccc1	7	x	-1	x	x	-2	x	x
C=C(C)c1cccc(C(C)(C)NC(=O)Nc2nnc(C(C)C)s2)c1	-2	-27	-1	x	-13	7	x	x
CCOC(=O)C(=CNc1ccc2c(c1)CCN2C(C)=O)C(=O)OCC	8	19	19*	x	-6	-21	0	8
O=P(Nc1ccccc1)(Nc1ccccc1)c1ccccc1	7	-8	15*	x	-21	-3	-1	-3
COc1ccc(C(C)(O)c2nc(-c3ccccc3C)cs2)cc1 (stereo not given)	-8	x	1	x	x	5	x	x
CN1NC(c2ccccc2)NN(C)C1=O	-26	x	-1	x	x	10	x	x
O=C(Nc1nc2ccccc2s1)c1cccc(S(=O)(=O)N2CCc3ccccc32)c1	-3	-4	3	x	7	2	x	x
O=C(COC(=O)c1ccccc1NCCO)Nc1ccc(S(=O)(=O)NC2=NCCCCC2)cc1	2	15	22*	x	-9	6	0	-1
O=C(CCN1C(=O)c2cccc3cccc(c23)C1=O)NCc1ccco1	4	4	16*	1	4	6	-1	-2
Cc1cccc(C)c1NC(=O)C(c1ccc(C#N)cc1)n1c(=O)c(-c2ccccc2)nc2ccccc21 (stereo not given)	8	x	0	x	x	-3	x	x
O=C(Nc1ccc(Cl)c(S(=O)(=O)N2CCOCC2)c1)c1ccc(Cl)nc1	4	-12	17*	x	14	3	0	0
Cc1cc(CNC(=O)c2cccc(OC3CCN(S(=O)(=O)N(C)C)CC3)c2)on1	3	-6	15*	x	4	-2	0	0
O=C(CSc1nc2ccc(Nc3nc(N4CCOCC4)nc(N4CCOCC4)n3)cc2s1)N1CCOCC1	-4	-10	15*	-3	1	1	-1	-3
O=C(CN1C(=O)NC(c2ccccc2)(c2ccccc2)C1=O)NCc1ccco1	-1	-5	15*	x	-5	-3	0	4
O=S(=O)(NCc1ccc(F)cc1)c1cc(Br)ccc1Br	-2	-3	18*	x	-5	6	0	0
